Assay results published in PubChem BioAssay (NCI).
The panel holds about 79,000 compounds, 15% with a hit somewhere; the sample as a whole holds those more often. A number with no mark means an inactive call. No stated cut-off is given here; in the data, active means growth inhibition above about 70%; inactive means the rest.

Assay: NCI Yeast Anticancer Drug Screen. Data for the rad50 strain (AID 155);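 further: 0% = growth of vehicle-only cultures of the same strain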
Conditions: S. cerevisiae rad50 strain growth inhibition; at 50.0 µM; stronger effect = higher value
How it was run: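 A DNA repair-deficient yeast mutant serves as the test organism; compound-induced growth inhibition is calculated against vehicle-treated cells.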

SMILES	growth inhibition [%]
CCCc1c(O)cccc1O	13.8
CC(=O)Oc1cccc2cc3cc(C)cc(OC(C)=O)c3c(OC(C)=O)c12	-7.15
CCOC(=O)/C(=C/c1ccc(C#N)cc1)N(CC)CC	-3.95
C(=N\N(CCCCN(/N=C/c1ccccc1)c1ccccc1)c1ccccc1)/c1ccccc1	38.5
[O-][n+]1ccccc1/C=C/c1cccc[n+]1[O-]	-30.1
C=C1C(=O)N2CCc3c([nH]c4ccccc34)[C@H]2C[C@@H]1CO	5.4
CCOC(=O)C1=CC2CCOC2O1 (stereo not given)	-19.8
Cc1cc2c(cc1Cl)SC(NNC(=O)c1ccncc1)=NS2(=O)=O	-42.5
C/C(N=NS(=O)(=O)c1ccccc1)=C1\C=CC=CN1O	-7.9
CNC(=S)Nc1ccccc1	-21.3
O=C(O)C1CCCCC1C(=O)Nc1ccc(Cl)c(Cl)c1 (stereo not given)	5.75
O=C1/C(=C/C=C/c2ccccc2)CCC1CNc1ccc(Br)cc1 (stereo not given)	-20.2
Cc1cc(O)c(/C=N/C(=S)Nc2ccccc2)c(=O)o1	-20.4
Clc1ccc(Cl)c(-c2csc(-c3cccnc3)n2)c1	4.95
Fc1ccc(-c2nnc(-c3ccccc3)o2)cc1	21.4
CC1=Nc2nc3ccccc3n2C(C)(C)C1	14.6
COc1ccc(CCCC2C(=O)CC(C)OC2=O)cc1OC (stereo not given)	-26.9
COc1cccc(NC(=O)C(=O)C(C(=O)c2ccccc2F)C2OC(=O)c3ccccc32)c1 (stereo not given)	15.6
Cn1c([N+](=O)[O-])cnc1COS(=O)(=O)c1cccnc1	6.05
CC(C)c1ccc2c(c1)CC[C@H]1[C@](C)(COCCC#N)CCC[C@]21C	-10.9

SMILES	growth inhibition [%]
CC12CCCC1C1CC=C3CC(SC4CCC5(C)C(=CCC6C7CCCC7(C)CCC65)C4)CCC3(C)C1CC2 (stereo not given)	-2.05
CC(=O)NN	-5.25
O=C1OC(=O)C(c2ccccc2)=C1c1ccccc1	10.6
C/C(=N\NC(=S)N1CCCCCC1)c1nccs1	3.95
Cc1ccc(C)c2c1C(=O)c1ccccc1C2(O)C#Cc1ccccc1 (stereo not given)	27.6
CC(=O)C(N)=NCc1ccccc1	10.2
COc1cc(/C=C\C(=O)c2cccc([N+](=O)[O-])c2)cc(OC)c1OC	20.4
COc1ccc2cc(C(=O)c3ccccc3)c(=O)oc2c1	-0.1
OC1CCC2=C(C1)C1CCC2C1 (stereo not given)	9.05
C#CCN(N=O)C(=O)NC(CCCCNC(=O)OCc1ccccc1)C(=O)OCc1ccccc1 (stereo not given)	-8.65
Nc1nnc(-c2ccccc2)o1	9.85
CCc1ccc2ccccc2c1N	20.6
CCN(c1ccccc1)S(=O)(=O)c1cc(N)ccc1C	-23.8
Cn1c2c(c(=O)c3c4[nH]c5c(c(=O)c4ccc31)CCCC5)CCCC2	-10.2
COc1ccc(NC=O)c(C)c1	-10.5
c1ccc2c3c(ccc2c1)CCCC3	7.5
O=C(O)c1ccc(C(=O)c2ccccc2C(=O)O)cc1C(=O)O	-8.75
C(=N\C(/N=C/c1ccccc1)c1ccccc1)/c1ccccc1	0.4
CCNC(=O)Nc1ccccn1	-8.4
O=C(c1ccccc1)c1c(O)c2ccccc2oc1=O	-13.6

Assay: NCI Yeast Anticancer Drug Screen. Data for the mec2-1 strain (AID 157)
Conditions: S. cerevisiae mec2-1 strain, at 50.0 µM, stronger effect = higher value
How it was run: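 Using mec2-1 yeast: add compound, measure growth, express inhibition versus vehicle-treated cultures.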

SMILES	growth inhibition [%]
CCCc1c(O)cccc1O	6.55
CC(=O)Oc1cccc2cc3cc(C)cc(OC(C)=O)c3c(OC(C)=O)c12	3.8
CCOC(=O)/C(=C/c1ccc(C#N)cc1)N(CC)CC	-13.1
C(=N\N(CCCCN(/N=C/c1ccccc1)c1ccccc1)c1ccccc1)/c1ccccc1	11.2
[O-][n+]1ccccc1/C=C/c1cccc[n+]1[O-]	-31.1
C=C1C(=O)N2CCc3c([nH]c4ccccc34)[C@H]2C[C@@H]1CO	2.4
CCOC(=O)C1=CC2CCOC2O1 (stereo not given)	-14.8
Cc1cc2c(cc1Cl)SC(NNC(=O)c1ccncc1)=NS2(=O)=O	-39.8
C/C(N=NS(=O)(=O)c1ccccc1)=C1\C=CC=CN1O	-1.5
CNC(=S)Nc1ccccc1	-33.8
O=C(O)C1CCCCC1C(=O)Nc1ccc(Cl)c(Cl)c1 (stereo not given)	20.1
O=C1/C(=C/C=C/c2ccccc2)CCC1CNc1ccc(Br)cc1 (stereo not given)	-11.7
Cc1cc(O)c(/C=N/C(=S)Nc2ccccc2)c(=O)o1	-48.8
Clc1ccc(Cl)c(-c2csc(-c3cccnc3)n2)c1	-11.6
Fc1ccc(-c2nnc(-c3ccccc3)o2)cc1	19.1
CC1=Nc2nc3ccccc3n2C(C)(C)C1	18.8
COc1ccc(CCCC2C(=O)CC(C)OC2=O)cc1OC (stereo not given)	3.25
COc1cccc(NC(=O)C(=O)C(C(=O)c2ccccc2F)C2OC(=O)c3ccccc32)c1 (stereo not given)	0.95
Cn1c([N+](=O)[O-])cnc1COS(=O)(=O)c1cccnc1	-9.15
CC(C)c1ccc2c(c1)CC[C@H]1[C@](C)(COCCC#N)CCC[C@]21C	-28.2

SMILES	growth inhibition [%]
CC12CCCC1C1CC=C3CC(SC4CCC5(C)C(=CCC6C7CCCC7(C)CCC65)C4)CCC3(C)C1CC2 (stereo not given)	-0.25
CC(=O)NN	0.45
O=C1OC(=O)C(c2ccccc2)=C1c1ccccc1	5
C/C(=N\NC(=S)N1CCCCCC1)c1nccs1	0.25
Cc1ccc(C)c2c1C(=O)c1ccccc1C2(O)C#Cc1ccccc1 (stereo not given)	1.45
CC(=O)C(N)=NCc1ccccc1	2.7
COc1cc(/C=C\C(=O)c2cccc([N+](=O)[O-])c2)cc(OC)c1OC	30.1
COc1ccc2cc(C(=O)c3ccccc3)c(=O)oc2c1	-20.9
OC1CCC2=C(C1)C1CCC2C1 (stereo not given)	-10.7
C#CCN(N=O)C(=O)NC(CCCCNC(=O)OCc1ccccc1)C(=O)OCc1ccccc1 (stereo not given)	-25.4
Nc1nnc(-c2ccccc2)o1	-4.8
CCc1ccc2ccccc2c1N	8.05
CCN(c1ccccc1)S(=O)(=O)c1cc(N)ccc1C	-10.7
Cn1c2c(c(=O)c3c4[nH]c5c(c(=O)c4ccc31)CCCC5)CCCC2	3.7
COc1ccc(NC=O)c(C)c1	-38.8
c1ccc2c3c(ccc2c1)CCCC3	-2.15
O=C(O)c1ccc(C(=O)c2ccccc2C(=O)O)cc1C(=O)O	5
C(=N\C(/N=C/c1ccccc1)c1ccccc1)/c1ccccc1	-4.8
CCNC(=O)Nc1ccccn1	-1.55
O=C(c1ccccc1)c1c(O)c2ccccc2oc1=O	-24
